The text below walks through data of PMC4336329 (PLoS ONE, 2015).

In all, about 310,000 compounds went through this assay and about 14,000 (4.5%) showed an effect of 50% or more. The effect is printed as a negative number. The sample holds strong results, similar compounds and a random draw of the others, so the mix is not that of the screen.
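Also: peak tail current of the secondary pulse compared with the same well before compound.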

This test deals with human ether-à-go-go-related gene (hERG) potassium channel (human, UniProt Q12809). As to the kind of experiment: primary screen, population patch clamp on CHO cells stably expressing hERG; higher = less effect of the substance.
Sequence of human ether-à-go-go-related gene (hERG) potassium channel (Q12809 whole entry, looked up): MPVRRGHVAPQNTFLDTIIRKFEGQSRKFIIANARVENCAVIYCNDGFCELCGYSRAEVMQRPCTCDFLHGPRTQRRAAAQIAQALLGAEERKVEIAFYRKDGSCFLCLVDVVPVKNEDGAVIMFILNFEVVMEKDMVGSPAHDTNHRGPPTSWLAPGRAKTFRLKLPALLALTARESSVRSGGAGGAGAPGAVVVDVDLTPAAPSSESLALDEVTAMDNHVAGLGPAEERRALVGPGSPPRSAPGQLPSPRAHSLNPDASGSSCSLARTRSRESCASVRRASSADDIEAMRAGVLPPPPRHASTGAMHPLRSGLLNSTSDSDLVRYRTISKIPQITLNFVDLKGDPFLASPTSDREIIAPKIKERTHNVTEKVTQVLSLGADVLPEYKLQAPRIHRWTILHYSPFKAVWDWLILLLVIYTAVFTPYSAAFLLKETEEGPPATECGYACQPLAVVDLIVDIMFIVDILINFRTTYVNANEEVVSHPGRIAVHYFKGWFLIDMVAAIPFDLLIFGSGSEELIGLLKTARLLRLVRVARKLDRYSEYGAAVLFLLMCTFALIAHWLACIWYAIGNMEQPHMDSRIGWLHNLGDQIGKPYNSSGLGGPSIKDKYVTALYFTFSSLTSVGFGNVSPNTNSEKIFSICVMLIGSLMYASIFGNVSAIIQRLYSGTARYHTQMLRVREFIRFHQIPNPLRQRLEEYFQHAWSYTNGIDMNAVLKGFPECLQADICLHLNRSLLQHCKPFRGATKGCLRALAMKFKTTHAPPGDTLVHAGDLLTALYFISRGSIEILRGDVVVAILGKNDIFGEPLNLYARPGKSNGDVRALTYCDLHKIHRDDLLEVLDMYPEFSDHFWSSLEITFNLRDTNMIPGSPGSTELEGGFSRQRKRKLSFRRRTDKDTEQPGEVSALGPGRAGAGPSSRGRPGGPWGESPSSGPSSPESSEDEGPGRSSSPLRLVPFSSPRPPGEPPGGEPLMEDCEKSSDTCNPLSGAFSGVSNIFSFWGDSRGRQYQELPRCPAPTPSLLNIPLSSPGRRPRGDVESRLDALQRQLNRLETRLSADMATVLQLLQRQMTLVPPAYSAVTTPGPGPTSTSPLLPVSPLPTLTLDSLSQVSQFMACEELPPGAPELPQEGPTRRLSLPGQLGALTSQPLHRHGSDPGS
In the case of `CCN(CC)S(=O)(=O)c1ccc(NC(=O)c2cccc3c2C(=O)N(CCOC)C3)cc1`, the “hERG current change (%, negative = inhibition) at 10uM” value was -1.36%.

For the molecule `CC(=O)CCc1ccc(OCCCCn2cncn2)cc1`, the “hERG current change (%, negative = inhibition) at 10uM” value is -4.29%. The figure for `C=CCOc1ccc(/C=N/NC(=O)CN2CCCCC2)cc1OC` is -61%. On to `Cc1ccc2oc(C(=O)N3CCC(C(N)=O)(N4CCCCC4)CC3)c(C)c2c1`, for which the “hERG current change (%, negative = inhibition) at 10uM” value was -27%. Take `COc1ccccc1OCc1nc(Cc2ccc(Cl)cc2)no1`: the “hERG current change (%, negative = inhibition) at 10uM” value was -31.4%. In the case of `N#Cc1ccc(CSc2nnc(-c3ccccc3)n2Cc2ccco2)cc1`, the “hERG current change (%, negative = inhibition) at 10uM” value was -26.8%.

As to `Cc1ccc(CNC(=O)CCSCc2ccc(C)cc2)cc1`, the “hERG current change (%, negative = inhibition) at 10uM” value is -2.27%. Regarding `CCC1CN(C(=O)NCc2ccc(F)cc2)c2cc(Cl)ccc2O1` (stereo not drawn), the “hERG current change (%, negative = inhibition) at 10uM” value is on record as 12.5%.

Turning to `Cc1ccc(C)c(N2CCN(C(=O)CCCn3ncn4c(cc5occc54)c3=O)CC2)c1`, the “hERG current change (%, negative = inhibition) at 10uM” value is listed as -63.4%. The figure for `Cn1c(=O)n(C)c2cc([N+](=O)[O-])c(N3CCN(C(=O)c4ccc(Cl)cc4)CC3)cc21` is -65.9%. The value for `COc1ccc(CN(CCCN2CCOCC2)C(=O)Nc2ccccc2)cc1OC` was -10.9%; that for `COc1ccc2cc(CN(C(=O)Nc3ccccc3OC)C3CCCC3)c(=O)[nH]c2c1` was -46.9%; that for `N/C(=N\OC(=O)Nc1ccccc1)c1ncc([N+](=O)[O-])s1` was -2.31%.

As to `O=C(O)C(Cc1ccccc1)N1C(=O)/C(=C/c2ccccc2)SC1=S` (stereo not drawn), the “hERG current change (%, negative = inhibition) at 10uM” value turned out to be -0.221%. `COc1ccc(C(=O)N/C(=C\c2cn(C)c3ccccc23)C(=O)N2CCN(C)CC2)cc1`: the “hERG current change (%, negative = inhibition) at 10uM” value was -7.61%. Take `C=CCNC(=O)c1ccc(CN2CCC(Cc3ccccc3)CC2)cc1`: the “hERG current change (%, negative = inhibition) at 10uM” value is -66.8%. Consider `CCCCn1c(C)c(C(=O)OCC)c2c(CN3CCCC3)c(O)ccc21`, for which the “hERG current change (%, negative = inhibition) at 10uM” value is recorded as -72%. Consider `Cc1cc(OCCN2CCCC2)ccc1C(C)C`, for which the “hERG current change (%, negative = inhibition) at 10uM” value was -22.5%. For `CCOc1cc(/C=C2/C(=N)N3C(=NC2=O)SN=C3S(=O)(=O)C(C)C)ccc1OC(=O)c1ccco1`, the “hERG current change (%, negative = inhibition) at 10uM” value is recorded as 3.02%. The figure for `CC1CCN(c2nc3ccc(C(=O)NCCCN4CCCCC4C)cc3s2)CC1` (stereo not drawn) is -59%. `COc1ccc(Cn2c(=O)n(Cc3ccco3)c(=N)c3c4c(sc32)COC(C)(C)C4)cc1`: the “hERG current change (%, negative = inhibition) at 10uM” value is -15.9%. As for `CCCCCn1c(=O)[nH]c2cc(C(=O)NCCN3CCCCC3C)ccc2c1=O` (stereo not drawn), the “hERG current change (%, negative = inhibition) at 10uM” value is reported as -15.9%. As to `Cc1nc2c(-c3ccc(F)cc3)c(C)nn2c(C)c1CCC(=O)N1CCN(c2ccccn2)CC1`, the “hERG current change (%, negative = inhibition) at 10uM” value is -69.5%. Take `CC(=O)Nc1ccc2nc(CN3CCN(CC=C(C)C)C(CCO)C3)ccc2c1` (stereo not drawn): the “hERG current change (%, negative = inhibition) at 10uM” value was 11.5%.

In the case of `O=C(NCC1CC1)c1onc(CSc2ccc(F)cc2)c1C(=O)NCC1CC1`, the “hERG current change (%, negative = inhibition) at 10uM” value is on record as -51.6%. As for `CCC(C)NCC(=O)Nc1ccc([N+](=O)[O-])cc1C(=O)Nc1ccccc1F` (stereo not drawn), the “hERG current change (%, negative = inhibition) at 10uM” value was determined as -34.7%.

As to `COC(=O)c1cc2oc(C)cc2n1CC(=O)N1CCCc2ccccc21`, the “hERG current change (%, negative = inhibition) at 10uM” value is listed as -11.9%. `CC(C)(C)c1ccc(OC(=O)N2CCOCC2)cc1`: the “hERG current change (%, negative = inhibition) at 10uM” value was 14%. In the case of `CCN(CC)CCNC(=O)c1ccc(Sc2ccc(Cl)cc2)c(NC(C)=O)c1`, the “hERG current change (%, negative = inhibition) at 10uM” value is listed as -61.7%.

Take `Cc1ccc(C)c(NS(=O)(=O)c2ccc3c(c2)NC(=O)CCS3)c1`: the “hERG current change (%, negative = inhibition) at 10uM” value was -15%. Turning to `CN(C)C(=O)N1CCC(C(=O)N2CCCC(C(=O)c3cccc4ccccc34)C2)CC1` (stereo not drawn), the “hERG current change (%, negative = inhibition) at 10uM” value is listed as -33.8%. Turning to `CCOC(=O)c1sc(NC(=O)CN2CCN(c3ccc(OC)cc3)CC2)nc1C`, the “hERG current change (%, negative = inhibition) at 10uM” value was -20.6%. For the molecule `Cc1cc(C(=O)CN2C(=O)C(=O)N(C)C2=O)c(C)n1-c1cccc(S(=O)(=O)N2CCOCC2)c1`, the “hERG current change (%, negative = inhibition) at 10uM” value is listed as -63.4%. Consider `COc1cc(C(=O)OCCCN(C)C)cc(OC)c1OC.Cl`, for which the “hERG current change (%, negative = inhibition) at 10uM” value was determined as 4.69%. Turning to `COc1ccc(C(=O)NC2CCN(CC(=O)Nc3c(C)cccc3C)CC2)cc1OC`, the “hERG current change (%, negative = inhibition) at 10uM” value is recorded as 18.7%. Turning to `O=C(CCCOc1ccc(Cl)cc1)Nc1nncs1`, the “hERG current change (%, negative = inhibition) at 10uM” value is on record as -28.9%. With `BrC(=C\c1ccccc1)/C=N/Nc1ccc2nncn2n1`, the “hERG current change (%, negative = inhibition) at 10uM” value is given as -21.6%. Turning to `CCc1ccc(CN2CCC(C(=O)Nc3ccc(Oc4ccccc4)nc3)CC2)o1`, the “hERG current change (%, negative = inhibition) at 10uM” value is -58.9%. For `CC(=O)N1CCN(CC(O)COc2ccc(OCc3ccccc3)cc2)CC1` (stereo not drawn), the “hERG current change (%, negative = inhibition) at 10uM” value was -17.7%. Regarding `O=C(Cn1nc(CNc2ccc(Cl)cc2)[n+]2c1CCCCC2)c1ccccc1.[Br-]`, the “hERG current change (%, negative = inhibition) at 10uM” value amounted to 9.17%. `Cc1cccc(CCNCc2cc3ccc(C)cc3[nH]c2=O)c1`: the “hERG current change (%, negative = inhibition) at 10uM” value is -77.3%. The figure for `Cc1cc(OC(=O)c2cccc(Cl)c2)c([N+](=O)[O-])c(=O)[nH]1` is 19.9%; for `CCOC(=O)N1CCN(S(=O)(=O)c2ccc(C(=O)N(CCN(CC)CC)c3nc4c(C)cccc4s3)cc2)CC1.Cl` it is -24.3%.

For the molecule `COc1ccc(NC(=O)N(CCCN2CCOCC2)Cc2cccnc2)c(OC)c1`, the “hERG current change (%, negative = inhibition) at 10uM” value is recorded as 5.99%. For `CN(CCOc1ccccc1)C(=O)C1CCC(=O)N(CCN2CCOCC2)C1` (stereo not drawn), the “hERG current change (%, negative = inhibition) at 10uM” value is given as 16.5%.

Take `Cc1onc(-c2ccccc2Cl)c1-c1nc(-c2ccncc2)no1`: the “hERG current change (%, negative = inhibition) at 10uM” value worked out at -10.9%. As for `O=C(CSc1nnc(CNC(=O)c2ccccc2F)o1)NC1CCCC1`, the “hERG current change (%, negative = inhibition) at 10uM” value turned out to be 10.7%. For `CCOc1ccc(-c2c(C)n(-c3ccc(OCC)cc3)c3[n+]2CCCCC3)cc1.[O-][Cl+3]([O-])([O-])[O-]`, the “hERG current change (%, negative = inhibition) at 10uM” value was -77.7%. In the case of `COc1cc2c3nnc(-c4ccc(F)cc4)c-3cn(Cc3ccc(C)cc3)c2cc1OC`, the “hERG current change (%, negative = inhibition) at 10uM” value came out at 2.79%. For `O=C(CSc1nnc(Cc2cccs2)n1Cc1ccco1)Nc1cccc(Cl)c1`, the “hERG current change (%, negative = inhibition) at 10uM” value is on record as -13.9%. Consider `CCOC(=O)c1cc2c(=O)n3ccccc3nc2n(CCOC)c1=NC(=O)c1c(-c2c(F)cccc2Cl)noc1C`, for which the “hERG current change (%, negative = inhibition) at 10uM” value was 2%. On to `Cn1cc(CN2CCC(C(=O)Nc3cccc(-c4cscn4)c3)CC2)cn1`, for which the “hERG current change (%, negative = inhibition) at 10uM” value is 5.33%. As to `CC(NC(=O)C1CCN(S(=O)(=O)c2cc([N+](=O)[O-])ccc2Cl)CC1)c1ccccc1` (stereo not drawn), the “hERG current change (%, negative = inhibition) at 10uM” value was 11.5%.

As for `CC(=O)N(C)c1ccc(N=Cc2c(O)ccc3ccccc23)cc1`, the “hERG current change (%, negative = inhibition) at 10uM” value was found to be -20.9%.
